# Source: PubChem BioAssay (NCATS)
# Where “and” joins values, the source holds several entries; their conditions need not be identical. Equal entries are not always repeated. Calls of active or inactive are those of the source. Unless noted, calls come from the whole dose curve.
# Biological target: Ubiquitin carboxyl-terminal hydrolase 1 (Homo sapiens) (UniProt O94782)
# Experiment: Inhibitors of USP1/UAF1: Pilot qHTS (AID 504865; active = well fitted inhibition curve with a large enough effect; inconclusive = small, poorly fitted or top-dose-only effect; note: nearly all actives have a fitted effect of over 35% in size; note: potency is the fitted concentration of half-maximal effect;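 for activity change, negative = inhibition: rhodamine fluorescence freed from ubiquitin-rhodamine substrate followed over time; top concentration of the series differs between compounds; % is set by controls: 0 for no effect and ±100 for the full control effect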)
# Conditions: purified USP1/UAF1, Ub-rhodamine cleavage fluorescence; series mostly up to 114 µM; activity change, negative = inhibition: at the top concentration
# Method in brief: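 1nM USP1/UAF1 + cpd, 15 min RT; start w/ Ub-Rho 150nM final; kinetic FL 480/540 nm, 6 reads q60 s. Buffer 50mM HEPES pH 7.8, 0.5mM EDTA, 1mM TCEP, 0.01% Tween-20, 0.1 mg/ml BSA.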
# Sequence of Ubiquitin carboxyl-terminal hydrolase 1 (Homo sapiens) (O94782 whole entry, looked up): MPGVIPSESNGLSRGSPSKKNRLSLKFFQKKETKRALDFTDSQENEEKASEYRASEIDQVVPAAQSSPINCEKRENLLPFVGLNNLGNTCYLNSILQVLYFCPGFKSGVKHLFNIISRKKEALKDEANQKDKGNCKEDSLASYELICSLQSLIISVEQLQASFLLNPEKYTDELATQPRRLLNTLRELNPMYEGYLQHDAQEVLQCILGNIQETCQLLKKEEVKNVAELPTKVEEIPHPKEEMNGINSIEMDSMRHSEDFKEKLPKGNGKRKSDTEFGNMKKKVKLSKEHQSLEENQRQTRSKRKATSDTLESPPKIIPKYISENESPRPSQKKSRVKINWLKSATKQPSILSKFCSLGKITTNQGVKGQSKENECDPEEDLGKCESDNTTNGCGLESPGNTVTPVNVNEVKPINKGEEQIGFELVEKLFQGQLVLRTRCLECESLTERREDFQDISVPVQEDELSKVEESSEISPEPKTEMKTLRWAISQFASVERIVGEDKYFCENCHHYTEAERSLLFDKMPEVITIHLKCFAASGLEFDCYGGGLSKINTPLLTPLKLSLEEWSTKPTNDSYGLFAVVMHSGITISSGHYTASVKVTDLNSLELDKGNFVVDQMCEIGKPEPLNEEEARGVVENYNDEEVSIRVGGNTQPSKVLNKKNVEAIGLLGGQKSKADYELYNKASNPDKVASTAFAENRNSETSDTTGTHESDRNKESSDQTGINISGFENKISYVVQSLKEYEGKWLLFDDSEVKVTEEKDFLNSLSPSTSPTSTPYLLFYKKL
SMILES,"activity change, negative = inhibition",Potency
CC(C)(C)CC(C)(C)c1ccc(O)c(-n2nc3ccccc3n2)c1,-7.18% (inactive),–
Oc1c(Cl)cc(Cl)c(Cl)c1Cc1c(O)c(Cl)cc(Cl)c1Cl,–,79.4 µM (active) and 31.6 µM (active)
CCN(CC)CCOc1ccc2c(c1)C(=O)c1cc(OCCN(CC)CC)ccc1-2,-6.98% (inactive),–
NCCNc1cccc2ccccc12,-0.0641% (inactive),–
CCOc1ccc(NC(C)=O)cc1,–,inactive
COc1cc(C(=O)N2CCCCCCC2)cc(OC)c1OC,-7.34% (inactive),–
C/C=C/c1ccc(O)c(OC)c1,-3.12% (inactive),–
CCOc1cc(OCC)c(C(=O)CCC(=O)O)cc1OCC,-7.95% (inactive),–
CN(C)CCC[C@@]1(c2ccc(F)cc2)OCc2cc(C#N)ccc21,-6.71% (inactive),–
CCOC(=O)Nc1ccc2c(c1)N(C(=O)CCN1CCOCC1)c1ccccc1S2,5.94% [at 54.9 µM] (inactive),–
COc1ccc(C(Cl)=C(c2ccc(OC)cc2)c2ccc(OC)cc2)cc1,-8.04% [at 54.9 µM] (inactive),–
CCOc1ccccc1OCCN[C@H](C)Cc1ccc(OC)c(S(N)(=O)=O)c1,-10.4% (inactive),–
CC(=O)OCC(=O)[C@H]1CC[C@H]2[C@@H]3CCC4=CC(=O)CC[C@]4(C)[C@H]3CC[C@]12C,-3.73% (inactive),–
CC(C)(Cc1c[nH]c2ccccc12)NCC(O)COc1ccccc1C#N (configuration not stated),-9.2% (inactive),–
CCCN(CCC)S(=O)(=O)c1ccc(C(=O)O)cc1,-5.18% (inactive),–
CCC(Cc1c(I)cc(I)c(N)c1I)C(=O)O (configuration not stated),-8.52% (inactive),–
NC(=O)c1ccccc1O,-10.3% (inactive),–
C=C[C@@]1(C)CC(=O)[C@]2(O)[C@@]3(C)[C@@H](O)CCC(C)(C)[C@@H]3[C@H](O)[C@H](OC(C)=O)[C@@]2(C)O1,-1.95% (inactive),–
CCOc1ccccc1C(N)=O,0.456% (inactive),–
Cc1cc(CC(=O)O)c(C)n1-c1ccc(Cl)cc1,-12.3% (inactive),–
N#CCC(=O)NN,-10.5% (inactive),–
O=[N+]([O-])c1cccc(S(=O)(=O)NCCNS(=O)(=O)c2cccc([N+](=O)[O-])c2)c1,-10.2% (inactive),–
O=C(Nc1ccc([N+](=O)[O-])cc1)Nc1ccc([N+](=O)[O-])cc1,-8.84% (inactive),–
O=C(O)c1ccc(S(=O)(=O)N(Cl)Cl)cc1,-1.31% (inactive),–
CCCCCCCCCCCCCC(=O)OC(C)C,-0.295% (inactive),–
COc1ccc(C(=O)c2ccccc2)c(O)c1,10% [at 54.9 µM] (inactive),–

# Biological target: Estrogen receptor (Homo sapiens) (UniProt P03372)
# Sequence (P03372 whole entry, looked up): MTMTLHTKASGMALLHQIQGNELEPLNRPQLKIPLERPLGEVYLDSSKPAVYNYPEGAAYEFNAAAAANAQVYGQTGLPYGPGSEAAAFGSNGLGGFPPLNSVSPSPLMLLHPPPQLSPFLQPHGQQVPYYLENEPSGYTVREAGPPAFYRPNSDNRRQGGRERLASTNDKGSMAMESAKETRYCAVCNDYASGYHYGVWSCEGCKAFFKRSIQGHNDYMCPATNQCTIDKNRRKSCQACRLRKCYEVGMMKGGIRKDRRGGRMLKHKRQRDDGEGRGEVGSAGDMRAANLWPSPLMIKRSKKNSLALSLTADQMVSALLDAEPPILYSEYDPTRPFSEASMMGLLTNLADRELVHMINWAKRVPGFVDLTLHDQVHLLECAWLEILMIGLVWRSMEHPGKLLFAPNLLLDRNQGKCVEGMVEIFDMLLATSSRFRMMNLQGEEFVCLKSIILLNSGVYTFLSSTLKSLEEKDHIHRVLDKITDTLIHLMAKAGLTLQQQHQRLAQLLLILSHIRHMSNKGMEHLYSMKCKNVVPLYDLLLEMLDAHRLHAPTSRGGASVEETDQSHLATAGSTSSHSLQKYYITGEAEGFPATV
# Experiment: qHTS assay for small molecule antagonists of estrogen receptor alpha signaling (AID 588513; active = well fitted curve in the direction sought with a large enough effect in the signal ratio, with a control signal flat, not every such curve was filed as active; inconclusive = small, poorly fitted or top-dose-only effect, or effect the other way, or a change in a side signal; inactive = no such curve, though single readings can be large or run the other way; the % refers to the signal ratio; note: potency is the fitted concentration of half-maximal effect; for activity, negative = inhibition: % is set by controls: 0 for no effect and ±100 for the full control effect)
# Conditions: ER-alpha-UAS-bla HEK293, beta-lactamase ratio, antagonist mode; series mostly up to 76.9 µM; activity, negative = inhibition: at the top concentration
# Method in brief: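 Beta-lactamase reporter, antagonist mode, HEK 293 GripTite cells; 0.5nM E2 stimulus, 18 h, 37 C; CCF4 dye 2 h RT; fluorescence. IC50 and efficacy from Hill fits, normalized to E2 and DMSO.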
SMILES,Potency,"activity, negative = inhibition"
CCOc1ccc(NC(C)=O)cc1,inactive,–
C/C=C/c1ccc(O)c(OC)c1,inactive,–
COc1cc([C@H]2Oc3cc([C@H]4Oc5cc(O)cc(O)c5C(=O)[C@@H]4O)ccc3O[C@@H]2CO)ccc1O,–,0.288% (inactive)
COc1ccc(C(Cl)=C(c2ccc(OC)cc2)c2ccc(OC)cc2)cc1,1.58 µM [inconclusive] (active),–
CCCCCCCCCCCCCCCCO,–,-0.743% (inactive)
CCCCCCCC/C=C\CCCCCCCCN,–,6.39% (inactive)
NC(=O)c1ccccc1O,–,22% (inactive)
CCOc1ccccc1C(N)=O,–,5.92% (inactive)
CCCCC(CC)COC(=O)c1ccc(N(C)C)cc1 (configuration not stated),inactive,–
CN(C)C(=O)Nc1ccc(Cl)c(Cl)c1,–,-15.5% (inactive)
O=C(O)c1ccc(S(=O)(=O)N(Cl)Cl)cc1,–,6.78% (inactive)
CCCCCCCCCCCCCC(=O)OC(C)C,–,25.1% (inactive)
COc1ccc(C(=O)c2ccccc2)c(O)c1,inactive,–

# Biological target: Estrogen receptor (Homo sapiens) (UniProt P03372)
# Experiment: qHTS assay for small molecule agonists of estrogen receptor alpha signaling (AID 588514); note: nearly all actives have a fitted effect of over 70% in size; note: potency is the fitted concentration of half-maximal effect;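 for activation: 0% = vehicle only and 100% = reference agonist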
# Conditions: ER-alpha-UAS-bla HEK293, beta-lactamase ratio, 18 h; series mostly up to 76.8 µM; activation: at the top concentration
# Method in brief: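 ER-alpha-UAS-bla GripTite HEK293 cells, 5000/well in 2% charcoal/dextran-stripped FBS medium, treated with compound titrations 18 h at 37 C. CCF4 beta-lactamase read by fluorescence after 2 h RT; normalised to 20 nM 17-beta-estradiol (100%) and DMSO (0%), Hill fit for EC50 and efficacy.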
SMILES,activation,Potency
CC(C)(C)CC(C)(C)c1ccc(O)c(-n2nc3ccccc3n2)c1,-4.85% (inactive),–
C#C[C@]1(O)CC[C@H]2[C@@H]3CCC4=Cc5oncc5C[C@]4(C)[C@H]3CC[C@@]21C,–,3.16 µM (active)
CCOc1ccc(NC(C)=O)cc1,–,inactive
C/C=C/c1ccc(O)c(OC)c1,–,inactive
COc1ccc(C(Cl)=C(c2ccc(OC)cc2)c2ccc(OC)cc2)cc1,-1.11% (inactive),–
CCCCCCCCCCCCCCCCO,3.54% (inactive),–
CCCCCCCCOc1ccc(C(=O)c2ccccc2)c(O)c1,-1.73% (inactive),–
CCCCCCCC/C=C\CCCCCCCCN,-2.04% (inactive),–
Oc1ccc(Cl)cc1Cc1cc(Cl)ccc1O,–,inactive
NC(=O)c1ccccc1O,8.42% (inactive),–
CCOc1ccccc1C(N)=O,-0.921% (inactive),–
CCCCC(CC)COC(=O)c1ccc(N(C)C)cc1 (configuration not stated),–,inactive
CN(C)C(=O)Nc1ccc(Cl)c(Cl)c1,3.32% (inactive),–
O=C(O)c1ccc(S(=O)(=O)N(Cl)Cl)cc1,-0.991% (inactive),–

# Biological target: Androgen receptor (Homo sapiens) (UniProt P10275)
# Sequence (P10275 whole entry, looked up): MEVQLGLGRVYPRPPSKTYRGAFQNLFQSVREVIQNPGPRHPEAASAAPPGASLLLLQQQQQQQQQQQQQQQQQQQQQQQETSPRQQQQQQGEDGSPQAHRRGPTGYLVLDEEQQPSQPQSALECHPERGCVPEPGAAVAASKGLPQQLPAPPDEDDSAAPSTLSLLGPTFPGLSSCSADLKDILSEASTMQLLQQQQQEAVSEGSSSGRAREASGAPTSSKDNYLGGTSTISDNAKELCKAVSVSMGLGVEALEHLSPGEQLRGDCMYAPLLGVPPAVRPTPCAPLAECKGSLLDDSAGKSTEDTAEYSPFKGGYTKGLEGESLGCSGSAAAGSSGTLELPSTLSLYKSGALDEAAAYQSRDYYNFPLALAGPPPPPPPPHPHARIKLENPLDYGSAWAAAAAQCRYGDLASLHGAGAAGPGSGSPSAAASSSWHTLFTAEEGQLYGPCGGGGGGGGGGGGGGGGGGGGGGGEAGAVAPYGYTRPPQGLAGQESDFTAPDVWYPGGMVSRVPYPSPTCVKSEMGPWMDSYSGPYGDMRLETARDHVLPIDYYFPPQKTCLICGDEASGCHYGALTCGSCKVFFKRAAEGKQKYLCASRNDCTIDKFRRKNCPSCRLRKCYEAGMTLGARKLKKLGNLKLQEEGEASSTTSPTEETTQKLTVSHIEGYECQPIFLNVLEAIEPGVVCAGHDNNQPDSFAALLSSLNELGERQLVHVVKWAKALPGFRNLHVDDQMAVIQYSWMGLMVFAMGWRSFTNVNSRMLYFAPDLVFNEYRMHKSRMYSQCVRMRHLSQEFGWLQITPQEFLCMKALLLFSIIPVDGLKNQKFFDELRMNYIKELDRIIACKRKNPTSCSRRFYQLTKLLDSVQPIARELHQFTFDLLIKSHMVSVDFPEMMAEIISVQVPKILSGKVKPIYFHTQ
# Experiment: qHTS assay for small molecule agonists of androgen receptor signaling (AID 588515; active = well fitted curve in the direction sought with a large enough effect in the signal ratio, with a control signal flat; inconclusive = small, poorly fitted or top-dose-only effect, or effect the other way, or a change in a side signal; inactive = no such curve, though single readings can be large or run the other way; the % refers to the signal ratio; note: % is set by controls: 0 for no effect and ±100 for the full control effect)
# Conditions: AR-UAS-bla HEK293, beta-lactamase ratio, agonist 16 h; hits give high values
# Method in brief: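 EC50 and efficacy came from Hill fits of titrations (up to 92 uM) normalized to 30 nM R1881 as 100% and DMSO as 0%. Compound exposure was 16 h at 37 C on AR-UAS-bla HEK293 cells, with a 405/460/530 nm CCF4 fluorescence read.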
row,SMILES,activation
1,NCCNc1cccc2ccccc12,6.42% (inactive)
2,CCOc1ccc(NC(C)=O)cc1,13.2% (inactive) and 14.9% (inactive)
3,CCCN(CCC)S(=O)(=O)c1ccc(C(=O)O)cc1,-5.06% (inactive) and 5.71% (inactive)
4,CCOc1ccccc1C(N)=O,-4.07% (inactive)
5,CN(C)C(=O)Nc1ccc(Cl)c(Cl)c1,0.958% (inactive)
6,COc1ccc(C(=O)c2ccccc2)c(O)c1,0.242% (inactive) and -6.84% (inactive)

# Biological target: Androgen receptor (Homo sapiens) (UniProt P10275)
# Experiment: qHTS assay for small molecule antagonists of androgen receptor signaling (AID 588516; active = well fitted curve in the direction sought with a large enough effect in the signal ratio, with a control signal flat, not every such curve was filed as active; inconclusive = small, poorly fitted or top-dose-only effect, or effect the other way, or a change in a side signal; inactive = no such curve, though single readings can be large or run the other way; the % refers to the signal ratio; note: potency is the fitted concentration of half-maximal effect)
# Conditions: AR-UAS-bla HEK293, beta-lactamase ratio, antagonist mode, 16 h; series mostly up to 76.8 µM; activity change, negative = inhibition: at the top concentration
# Method in brief: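 HEK293 AR-UAS-bla cells, 10% dialyzed FBS medium; cpd titration + R1881 10 nM final, 16 h 37 C; CCF4 2 h RT; FRET ratio; IC50/efficacy via Hill fit.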
SMILES,Potency,"activity change, negative = inhibition"
NCCNc1cccc2ccccc12,39.8 µM (active),–
CCOc1ccc(NC(C)=O)cc1,inactive,–
CCCN(CCC)S(=O)(=O)c1ccc(C(=O)O)cc1,inactive,–
CN(C)C(=O)Nc1ccc(Cl)c(Cl)c1,–,-23.3% (inactive)
CCCCCCCCCCCCCC(=O)OC(C)C,–,18.4% (inactive)

# Biological target: Bile acid receptor (Homo sapiens) (UniProt Q96RI1)
# Sequence (Q96RI1 whole entry, looked up): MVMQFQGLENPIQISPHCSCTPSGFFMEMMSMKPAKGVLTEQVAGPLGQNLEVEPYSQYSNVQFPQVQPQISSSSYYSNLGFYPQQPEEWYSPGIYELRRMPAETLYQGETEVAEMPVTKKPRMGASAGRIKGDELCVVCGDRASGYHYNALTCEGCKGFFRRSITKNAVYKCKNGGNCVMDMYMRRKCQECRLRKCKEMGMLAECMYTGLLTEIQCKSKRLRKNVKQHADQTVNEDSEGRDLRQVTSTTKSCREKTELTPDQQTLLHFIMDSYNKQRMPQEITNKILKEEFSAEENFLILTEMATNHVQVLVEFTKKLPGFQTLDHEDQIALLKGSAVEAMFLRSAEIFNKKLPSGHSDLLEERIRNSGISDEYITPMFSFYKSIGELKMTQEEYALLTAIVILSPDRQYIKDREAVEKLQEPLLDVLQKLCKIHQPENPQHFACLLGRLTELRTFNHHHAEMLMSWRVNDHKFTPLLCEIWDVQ
# Experiment: qHTS assay for small molecule antagonists of farnesoid X receptor signaling (AID 588526); note: % is set by controls: 0 for no effect and ±100 for the full control effect
# Conditions: HEK293T FXR-UAS-bla, beta-lactamase ratio, antagonist mode; series mostly up to 76.7 µM; activity change, negative = inhibition: at the top concentration
# Method in brief: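 Concentration-response titrations were fitted to the Hill equation for half-maximal inhibition and maximal response, with data normalised to 50 uM chenodeoxycholic acid and DMSO control wells. Cells: FXR-UAS-bla HEK293T, dialyzed FBS.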
SMILES,outcome,"activity change, negative = inhibition"
CCOc1ccc(NC(C)=O)cc1,inactive,–
COc1cc([C@H]2Oc3cc([C@H]4Oc5cc(O)cc(O)c5C(=O)[C@@H]4O)ccc3O[C@@H]2CO)ccc1O,–,-24.2% (inactive)
CCCN(CCC)S(=O)(=O)c1ccc(C(=O)O)cc1,inactive,–
CCCCOC(=O)CC(CC(=O)OCCCC)(OC(C)=O)C(=O)OCCCC,–,-9.4% (inactive)
CCOc1ccccc1C(N)=O,–,-2.78% (inactive)
CCCCC(CC)COC(=O)c1ccc(N(C)C)cc1 (configuration not stated),–,-14.4% (inactive)
O=C(O)c1ccc(S(=O)(=O)N(Cl)Cl)cc1,–,-5.32% (inactive)
COc1ccc(C(=O)c2ccccc2)c(O)c1,inactive,–
